About 8,800 targets were measured; listed, in parts, are those with a hit and a random draw of the rest. About 0.5% of all pairs of compound and target were hits.

Chain of UniProt Q96CQ1 (Q96CQ1 whole entry, looked up): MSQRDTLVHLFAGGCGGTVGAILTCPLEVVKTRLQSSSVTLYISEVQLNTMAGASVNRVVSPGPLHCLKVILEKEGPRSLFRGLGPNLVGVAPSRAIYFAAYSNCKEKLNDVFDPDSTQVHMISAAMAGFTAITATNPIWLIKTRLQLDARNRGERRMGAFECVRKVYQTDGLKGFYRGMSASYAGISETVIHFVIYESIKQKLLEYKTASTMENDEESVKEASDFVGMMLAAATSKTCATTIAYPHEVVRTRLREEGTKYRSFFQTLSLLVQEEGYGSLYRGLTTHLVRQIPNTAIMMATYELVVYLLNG
Chain of UniProt B2RUZ4 (B2RUZ4 whole entry, looked up): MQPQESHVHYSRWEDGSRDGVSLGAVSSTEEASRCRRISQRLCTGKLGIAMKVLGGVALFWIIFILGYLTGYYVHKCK
Chain of UniProt Q8N196 (Q8N196 whole entry, looked up): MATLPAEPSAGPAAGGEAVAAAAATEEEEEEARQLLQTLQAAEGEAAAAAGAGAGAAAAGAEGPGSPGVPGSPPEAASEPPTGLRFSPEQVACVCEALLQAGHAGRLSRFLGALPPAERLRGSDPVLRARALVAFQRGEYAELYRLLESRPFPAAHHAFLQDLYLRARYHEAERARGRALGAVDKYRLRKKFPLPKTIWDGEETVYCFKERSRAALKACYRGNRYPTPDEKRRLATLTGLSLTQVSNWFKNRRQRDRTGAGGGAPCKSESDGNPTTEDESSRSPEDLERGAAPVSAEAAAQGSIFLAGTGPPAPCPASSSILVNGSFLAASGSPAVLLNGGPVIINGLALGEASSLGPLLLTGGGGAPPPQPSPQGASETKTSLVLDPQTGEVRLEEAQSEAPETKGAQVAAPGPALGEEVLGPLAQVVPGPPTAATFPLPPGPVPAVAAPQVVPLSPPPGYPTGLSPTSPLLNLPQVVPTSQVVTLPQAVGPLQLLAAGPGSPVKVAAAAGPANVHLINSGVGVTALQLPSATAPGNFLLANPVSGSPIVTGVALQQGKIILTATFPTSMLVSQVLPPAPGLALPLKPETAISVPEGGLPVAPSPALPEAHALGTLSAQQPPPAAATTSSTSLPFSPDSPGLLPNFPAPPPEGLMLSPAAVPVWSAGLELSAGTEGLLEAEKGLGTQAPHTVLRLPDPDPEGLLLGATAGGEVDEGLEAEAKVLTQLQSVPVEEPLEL
Chain of UniProt Q9NP59 (Q9NP59 whole entry, looked up): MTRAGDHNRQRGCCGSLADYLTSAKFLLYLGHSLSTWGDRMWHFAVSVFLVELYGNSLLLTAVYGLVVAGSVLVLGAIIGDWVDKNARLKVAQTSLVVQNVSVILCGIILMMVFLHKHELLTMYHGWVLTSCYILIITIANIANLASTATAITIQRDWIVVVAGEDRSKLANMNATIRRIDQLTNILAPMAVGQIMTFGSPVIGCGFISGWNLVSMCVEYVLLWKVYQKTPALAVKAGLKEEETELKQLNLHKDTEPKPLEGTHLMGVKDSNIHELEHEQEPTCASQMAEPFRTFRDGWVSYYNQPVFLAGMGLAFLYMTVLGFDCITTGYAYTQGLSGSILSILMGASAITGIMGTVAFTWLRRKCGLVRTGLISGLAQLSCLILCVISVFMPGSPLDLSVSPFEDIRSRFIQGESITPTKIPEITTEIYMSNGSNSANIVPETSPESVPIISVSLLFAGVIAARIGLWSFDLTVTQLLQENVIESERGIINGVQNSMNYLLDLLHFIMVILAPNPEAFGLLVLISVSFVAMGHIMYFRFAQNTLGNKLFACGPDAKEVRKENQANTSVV
Chain of UniProt Q15464 (Q15464 whole entry, looked up): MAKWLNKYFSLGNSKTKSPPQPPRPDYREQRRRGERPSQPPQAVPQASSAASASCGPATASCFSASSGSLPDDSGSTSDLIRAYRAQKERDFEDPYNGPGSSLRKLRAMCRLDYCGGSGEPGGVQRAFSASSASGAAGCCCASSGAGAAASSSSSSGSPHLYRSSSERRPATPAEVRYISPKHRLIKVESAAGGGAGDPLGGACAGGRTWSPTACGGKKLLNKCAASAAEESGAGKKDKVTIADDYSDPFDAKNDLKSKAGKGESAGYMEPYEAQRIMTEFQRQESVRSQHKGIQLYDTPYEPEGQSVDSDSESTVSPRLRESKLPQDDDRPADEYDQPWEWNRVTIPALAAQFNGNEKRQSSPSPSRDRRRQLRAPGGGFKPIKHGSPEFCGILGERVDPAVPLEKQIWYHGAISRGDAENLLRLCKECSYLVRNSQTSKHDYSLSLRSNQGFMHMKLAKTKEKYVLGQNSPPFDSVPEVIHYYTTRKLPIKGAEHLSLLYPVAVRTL
Chain of UniProt O75182 (O75182 whole entry, looked up): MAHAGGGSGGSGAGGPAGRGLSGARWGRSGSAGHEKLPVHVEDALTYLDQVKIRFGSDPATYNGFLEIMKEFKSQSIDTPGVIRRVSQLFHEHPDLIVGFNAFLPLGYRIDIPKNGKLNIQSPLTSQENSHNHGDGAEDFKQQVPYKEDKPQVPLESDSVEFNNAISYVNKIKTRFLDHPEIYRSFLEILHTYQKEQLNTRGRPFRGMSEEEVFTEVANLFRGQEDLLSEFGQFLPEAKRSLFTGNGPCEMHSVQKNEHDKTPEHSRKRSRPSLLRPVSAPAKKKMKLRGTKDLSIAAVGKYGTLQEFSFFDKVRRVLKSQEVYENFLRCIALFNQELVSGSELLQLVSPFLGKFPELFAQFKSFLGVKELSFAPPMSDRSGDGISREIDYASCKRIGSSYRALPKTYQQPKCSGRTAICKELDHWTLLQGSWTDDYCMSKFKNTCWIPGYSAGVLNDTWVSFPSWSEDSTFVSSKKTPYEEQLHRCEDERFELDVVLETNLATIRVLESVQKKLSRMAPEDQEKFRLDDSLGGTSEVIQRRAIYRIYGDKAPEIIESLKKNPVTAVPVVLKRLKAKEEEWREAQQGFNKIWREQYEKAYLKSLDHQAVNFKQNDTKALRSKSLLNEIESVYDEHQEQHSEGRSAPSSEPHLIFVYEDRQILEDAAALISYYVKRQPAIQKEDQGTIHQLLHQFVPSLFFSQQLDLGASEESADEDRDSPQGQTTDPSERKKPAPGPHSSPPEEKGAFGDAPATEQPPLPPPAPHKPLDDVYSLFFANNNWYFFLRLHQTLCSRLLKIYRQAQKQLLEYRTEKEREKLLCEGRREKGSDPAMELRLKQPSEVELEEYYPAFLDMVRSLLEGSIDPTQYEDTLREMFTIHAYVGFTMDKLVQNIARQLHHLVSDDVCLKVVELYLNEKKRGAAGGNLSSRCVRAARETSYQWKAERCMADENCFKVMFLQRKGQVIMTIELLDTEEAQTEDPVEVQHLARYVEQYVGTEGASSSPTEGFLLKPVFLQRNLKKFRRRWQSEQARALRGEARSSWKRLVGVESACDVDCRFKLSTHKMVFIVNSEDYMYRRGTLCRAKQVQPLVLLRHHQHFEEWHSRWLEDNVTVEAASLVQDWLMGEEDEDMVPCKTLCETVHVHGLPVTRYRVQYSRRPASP
Chain of UniProt Q8IVJ1 (Q8IVJ1 whole entry, looked up): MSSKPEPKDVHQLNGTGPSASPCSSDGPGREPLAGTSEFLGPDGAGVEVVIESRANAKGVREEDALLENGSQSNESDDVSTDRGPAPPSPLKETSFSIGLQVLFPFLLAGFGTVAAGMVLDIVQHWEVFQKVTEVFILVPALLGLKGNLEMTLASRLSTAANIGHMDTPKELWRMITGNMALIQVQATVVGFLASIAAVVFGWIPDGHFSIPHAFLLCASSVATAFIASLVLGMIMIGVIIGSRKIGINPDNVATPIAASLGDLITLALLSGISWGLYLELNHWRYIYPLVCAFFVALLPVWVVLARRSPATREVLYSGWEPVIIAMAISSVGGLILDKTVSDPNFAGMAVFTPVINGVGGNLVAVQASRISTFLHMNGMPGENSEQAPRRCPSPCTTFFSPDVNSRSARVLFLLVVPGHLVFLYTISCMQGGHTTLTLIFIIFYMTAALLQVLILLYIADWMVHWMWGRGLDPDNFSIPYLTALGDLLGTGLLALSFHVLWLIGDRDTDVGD
Chain of UniProt Q15544 (Q15544 whole entry, looked up): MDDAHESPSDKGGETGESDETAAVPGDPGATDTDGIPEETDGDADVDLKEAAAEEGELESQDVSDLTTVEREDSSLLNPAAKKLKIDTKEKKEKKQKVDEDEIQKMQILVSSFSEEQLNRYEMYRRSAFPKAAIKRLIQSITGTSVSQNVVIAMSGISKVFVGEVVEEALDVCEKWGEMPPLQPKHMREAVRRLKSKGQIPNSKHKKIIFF
Chain of UniProt Q13487 (Q13487 whole entry, looked up): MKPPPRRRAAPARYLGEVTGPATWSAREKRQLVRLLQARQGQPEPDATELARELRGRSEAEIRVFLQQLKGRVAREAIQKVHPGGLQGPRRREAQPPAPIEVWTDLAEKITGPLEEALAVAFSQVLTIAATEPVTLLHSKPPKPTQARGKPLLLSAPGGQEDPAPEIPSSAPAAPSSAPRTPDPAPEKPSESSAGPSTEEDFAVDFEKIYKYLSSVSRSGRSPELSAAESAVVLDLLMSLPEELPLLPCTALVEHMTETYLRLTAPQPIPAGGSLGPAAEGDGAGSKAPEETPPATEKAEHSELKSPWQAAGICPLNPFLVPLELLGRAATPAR
Chain of UniProt Q9Y2D2 (Q9Y2D2 whole entry, looked up): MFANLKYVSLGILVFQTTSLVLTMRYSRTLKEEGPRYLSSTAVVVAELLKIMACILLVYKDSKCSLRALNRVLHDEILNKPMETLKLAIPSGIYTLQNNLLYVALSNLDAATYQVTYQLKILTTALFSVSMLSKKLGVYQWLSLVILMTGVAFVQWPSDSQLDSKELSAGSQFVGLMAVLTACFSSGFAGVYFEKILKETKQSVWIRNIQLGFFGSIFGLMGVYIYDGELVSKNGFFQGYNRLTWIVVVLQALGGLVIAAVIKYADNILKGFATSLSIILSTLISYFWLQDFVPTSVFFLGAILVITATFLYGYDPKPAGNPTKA
Chain of UniProt O00161 (O00161 whole entry, looked up): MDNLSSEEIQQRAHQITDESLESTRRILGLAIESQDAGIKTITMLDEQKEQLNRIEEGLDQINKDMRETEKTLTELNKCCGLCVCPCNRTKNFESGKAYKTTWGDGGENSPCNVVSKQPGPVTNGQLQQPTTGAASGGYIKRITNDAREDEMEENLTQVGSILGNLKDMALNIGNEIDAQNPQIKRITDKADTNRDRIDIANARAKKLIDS

Compound in the first test: CCn1cc(-c2ccnc3[nH]c(-c4cccc(CN(C)C)c4)cc23)c(-c2ccc(NC(=O)N(C)C)cc2)n1
The experiment in a line: log2 fold change, soluble protein after heating vs DMSO (PISA); higher = thermal stabilisation; K562 lysate, 10 uM; active = over 0.2 and 3.5 SD of the protein, either way, in both replicates (recomputed). Summed up: (§1)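 Values give the log-two fold change in thermal stability against solvent controls, from duplicates. Crude K562 extract at 1 mg/mL protein, made by dounce homogenisation in PBS pH 7.4 with 1 mM MgCl2, was treated with 10 μM compound for 30 min. After 3 min heating across 48°C-58°C, aliquots were pooled, adjusted to 0.5% NP-40 at 4°C and centrifuged at 21,000xg for 90 min. The supernatant was measured by TMTpro 16plex LC-MS/MS with channel sums equalised.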
For SKP2 (UniProt Q13309), the log2 fold change is 0.121 (inactive).

Regarding SRC isoform 2 (UniProt P12931), the log2 fold change is 0.184 (inactive).

As for SNAP23 isoform 2 (UniProt O00161), the log2 fold change was 0.123 (inactive).

SMARCA4 isoform 4 (UniProt P51532): the log2 fold change is -0.086 (inactive).

Take SZT2 (UniProt Q5T011): the log2 fold change is 0.035 (inactive).

Consider SHC1 (UniProt P29353), for which the log2 fold change was -0.2 (inactive).

Consider STAR (UniProt P49675), for which the log2 fold change was 0.043 (inactive).

For the target SHB (UniProt Q15464), the log2 fold change was -0.125 (inactive).

Turning to STK17A (UniProt Q9UEE5), the log2 fold change was 0.164 (inactive).

Take SNAPC2 (UniProt Q13487): the log2 fold change was 0.039 (inactive).

In the case of SIN3B (UniProt O75182), the log2 fold change is -0.061 (inactive).

For STAU1 isoform 3 (UniProt O95793), the log2 fold change is -0.166 (inactive).

As for TAF11 (UniProt Q15544), the log2 fold change was -0.028 (inactive).

In the case of SMIM1 (UniProt B2RUZ4), the log2 fold change was -0.036 (inactive).

For the target SLU7 (UniProt O95391), the log2 fold change was -0.188 (inactive).

As for SLC25A36 (UniProt Q96CQ1), the log2 fold change is -0.016 (inactive).

SMPD2 (UniProt O60906): the log2 fold change is -0.003 (inactive).

Take SLC40A1 (UniProt Q9NP59): the log2 fold change is -0.491 (active).

On to SLC41A1 (UniProt Q8IVJ1), for which the log2 fold change is 0.083 (inactive).

Regarding SLCO4A1 (UniProt Q96BD0), the log2 fold change was -0.015 (inactive).

On to SIX5 (UniProt Q8N196), for which the log2 fold change is 0.538 (inactive).

In the case of SLC35A3 isoform 2 (UniProt Q9Y2D2), the log2 fold change was -1.1 (active).

Compound in another test: CN1CCC(CNc2ccc3ncc(-c4cccc(OC(F)(F)F)c4)n3n2)CC1
Described as above. In short, it runs like this:
as §1
SKP2 (UniProt Q13309): the log2 fold change is -0.008 (inactive).

With SRC isoform 2 (UniProt P12931), the log2 fold change was -0.121 (inactive).

In the case of SNAP23 isoform 2 (UniProt O00161), the log2 fold change was -0.061 (inactive).

On to SMARCA4 isoform 4 (UniProt P51532), for which the log2 fold change was 0.057 (inactive).

As to SZT2 (UniProt Q5T011), the log2 fold change was 0.094 (inactive).

Regarding SHC1 (UniProt P29353), the log2 fold change is -0.114 (inactive).

On to STAR (UniProt P49675), for which the log2 fold change is -0.03 (inactive).

On to SHB (UniProt Q15464), for which the log2 fold change is -0.162 (inactive).

With STK17A (UniProt Q9UEE5), the log2 fold change is -0.109 (inactive).

Consider SNAPC2 (UniProt Q13487), for which the log2 fold change is 0.048 (inactive).

On to SIN3B (UniProt O75182), for which the log2 fold change was 0.267 (inactive).

STAU1 isoform 3 (UniProt O95793): the log2 fold change is -0.016 (inactive).

Turning to TAF11 (UniProt Q15544), the log2 fold change is 0.086 (inactive).

On to SMIM1 (UniProt B2RUZ4), for which the log2 fold change is -0.222 (inactive).

As to SLU7 (UniProt O95391), the log2 fold change is 0.166 (inactive).

SLC25A36 (UniProt Q96CQ1): the log2 fold change was 0.035 (inactive).

SMPD2 (UniProt O60906): the log2 fold change is -0.104 (inactive).

As to SLC40A1 (UniProt Q9NP59), the log2 fold change is 0.067 (inactive).

Consider SLC41A1 (UniProt Q8IVJ1), for which the log2 fold change is 0.06 (inactive).

On to SLCO4A1 (UniProt Q96BD0), for which the log2 fold change was 0.042 (inactive).

In the case of SIX5 (UniProt Q8N196), the log2 fold change was -0.132 (inactive).

As for SLC35A3 isoform 2 (UniProt Q9Y2D2), the log2 fold change was 0.336 (inactive).

Compound in a further test: CN1CCN(CCOc2cc(OC3CCOCC3)c3c(Nc4c(Cl)ccc5c4OCO5)ncnc3c2)CC1 [saracatinib]
Described as above. Summed up: as §1
Take SKP2 (UniProt Q13309): the log2 fold change is -0.011 (inactive).

Consider SLC12A6 isoform 2 (UniProt Q9UHW9), for which the log2 fold change was 0.042 (inactive).

Regarding SMARCA4 isoform 4 (UniProt P51532), the log2 fold change is 0.119 (inactive).

For SZT2 (UniProt Q5T011), the log2 fold change is -0.073 (inactive).

In the case of STAR (UniProt P49675), the log2 fold change was 0.006 (inactive).

STK38L (UniProt Q9Y2H1): the log2 fold change is -0.058 (inactive).

Take SHB (UniProt Q15464): the log2 fold change is 0.003 (inactive).

As for SNAPC2 (UniProt Q13487), the log2 fold change was 0.038 (inactive).

On to TAF11 (UniProt Q15544), for which the log2 fold change is -0.021 (inactive).

With STK26 isoform 3 (UniProt Q9P289), the log2 fold change is -0.046 (inactive).

In the case of SNRPD2 (UniProt K7EJB5), the log2 fold change is -0.049 (inactive).

For the target SLU7 (UniProt O95391), the log2 fold change was 0.093 (inactive).

Take SLC25A36 (UniProt Q96CQ1): the log2 fold change is -0.001 (inactive).

On to SMPD2 (UniProt O60906), for which the log2 fold change was 0.018 (inactive).

As to SLC40A1 (UniProt Q9NP59), the log2 fold change is 0 (inactive).

With STK17B (UniProt O94768), the log2 fold change was -0.002 (inactive).

For SIX5 (UniProt Q8N196), the log2 fold change was -0.093 (inactive).

Compound in the next test: CN1CCN(c2nc(C3=C(c4c[nH]c5ccccc45)C(=O)NC3=O)c3ccccc3n2)CC1 [sotrastaurin]
Described as above. In short, it runs like this: as §1
SKP2 (UniProt Q13309): the log2 fold change is 0.032 (inactive).

On to SLC12A6 isoform 2 (UniProt Q9UHW9), for which the log2 fold change is 0.057 (inactive).

As for SPAG1 (UniProt Q07617), the log2 fold change is -0.02 (inactive).

SMARCA4 isoform 4 (UniProt P51532): the log2 fold change was 0.325 (inactive).

For the target STAR (UniProt P49675), the log2 fold change was 0.061 (inactive).

Consider STK38L (UniProt Q9Y2H1), for which the log2 fold change was -0.01 (inactive).

For SHB (UniProt Q15464), the log2 fold change was -0.003 (inactive).

Regarding SNAPC2 (UniProt Q13487), the log2 fold change is 0.154 (inactive).

Turning to SIN3B (UniProt O75182), the log2 fold change was -0.099 (inactive).

Consider STAU1 isoform 3 (UniProt O95793), for which the log2 fold change was 0.092 (inactive).

As to TAF11 (UniProt Q15544), the log2 fold change is 0.026 (inactive).

As for STK26 isoform 3 (UniProt Q9P289), the log2 fold change is -0.119 (inactive).

Consider SMIM1 (UniProt B2RUZ4), for which the log2 fold change is 0.088 (inactive).

Take SNRPD2 (UniProt K7EJB5): the log2 fold change is 0.112 (inactive).

Consider SLU7 (UniProt O95391), for which the log2 fold change is -0.027 (inactive).

Regarding SLC25A36 (UniProt Q96CQ1), the log2 fold change was -0.055 (inactive).

As to SLC40A1 (UniProt Q9NP59), the log2 fold change was 0.026 (inactive).

Regarding SLC41A1 (UniProt Q8IVJ1), the log2 fold change was 0.082 (inactive).

Regarding STK17B (UniProt O94768), the log2 fold change is 0.057 (inactive).

SIX5 (UniProt Q8N196): the log2 fold change was -0.009 (inactive).

For the target SLC35A3 isoform 2 (UniProt Q9Y2D2), the log2 fold change is -0.026 (inactive).

The values are drawn from the supplement of paper PMC10849652.
